# Several values for one entry are separate records, joined by “and”; a condition that tells them apart may be missing. Identical values can stand only once. Records with an inconclusive call do not appear. The source holds several records for some structures; these can differ, active in one and inactive in another. Activity calls are given as the source filed them. Calls come from the whole dose curve; as a rule, active = well fitted cell-killing curve with a large enough effect in the repeat runs; inconclusive = weak or mixed curves; inactive = no such curve, though single readings can be large or run the other way.
# Assay: qHTS assay to identify small molecule agonists of the peroxisome proliferator-activated receptor delta (PPARd) signaling pathway - cell viability counter screen (AID 743211); note: nearly all actives have a fitted effect of over 55% in size
# Details: PPARd-bla HEK293H viability, CellTiter-Glo luminescence, 17 h; series mostly up to 62.6 µM; activity change, negative = cytotoxicity: at the top concentration
# Excerpt: U.S. Tox21 Program National Center for Advancing Translational Sciences [NCATS] NIH Chemical Genomics Center [NCGC] U.S. Environmental Protection Agency [EPA] National Institutes of Environmental Health Sciences [NIEHS] National Toxicology Program [NTP] U.S. Food and Drug Administration [FDA] Tox21 Assay Overview: The peroxisome proliferator-activated receptors (PPARs) are lipid-activated transcription factors of the nuclear receptor superfamily with three distinct subtypes namely PPAR alpha, PPAR delta (PPARd) and PPAR gamma. All these subtypes heterodimerizes with Retinoid X receptor (RXR) and have different physiological functions. […] To identify the compounds that activate PPAR-delta signaling, GeneBLAzer PPAR delta UAS-bla HEK293H cell line (Invitrogen, Carlsbad, CA, USA) containing a beta-lactamase reporter gene under the control of an Upstream Activator Sequence (UAS) was used to screen the Tox21 compound library. The cytotoxicity of the Tox21 compound library against the PPARd-bla cell line was tested in parallel by measuring the cell viability using CellTiter-Glo assay (Promega, Madison, WI) in the same wells.
# Tox21 Assay Protocol Summary: PPARd-bla cells were dispensed at 3000 cells/6uL/well in 1536-well black wall/clear bottom plates using a Multidrop Combi (Thermo Fisher Scientific, Waltham, MA) dispenser. After the assay plates were incubated at 37 C and 5% CO2 for 5 h, 23 nL of compounds dissolved in DMSO, positive controls or DMSO only was transferred to the assay plate by a Pintool station (Kalypsys, San Diego, CA). The assay plates were incubated at 37C for 17 h. After 1 uL of LiveBLAzerTM B/G FRET substrate was added using a Bioraptr Flying Reagent Dispenser (FRD) workstation (Beckman Coulter, Indianapolis, IN, USA), the plates were incubated at room temperature for 2 h, and fluorescence intensity was measured by an Envision plate reader (PerkinElmer, Shelton, CT). For cell viability readout that measures cytotoxicity, 3 ul/well of CellTiter-Glo reagent was added into the assay plates using a Bioraptr FRD. After 30 min incubation at room temperature, the luminescence intensity in the plates was measured using a ViewLux plate reader (PerkinElmer).
# % is set by controls: 0 for no effect and ±100 for the full control effect; potency is the fitted concentration of half-maximal effect.
Structure (SMILES),Potency,"activity change, negative = cytotoxicity"
OC(c1ccc(Cl)cc1)(c1ccc(Cl)cc1)c1cccnc1,54.9 µM (active),
O=C(O)CC(Cl)C(=O)O (stereo not given),,-7% [at 81.1 µM] (inactive)
C(=NC1CCCCC1)=NC1CCCCC1,inactive and 21.9 µM (active),
CCOc1ccc(C(C)(C)COCc2cccc(Oc3ccccc3)c2)cc1,,5.95% (inactive)
CC1Sc2c(C(=O)O)c(=O)c3cc(F)c(N4CCNCC4)cc3n21 (stereo not given),,2.06% (inactive)
CC(C)N(CCC(C(N)=O)(c1ccccc1)c1ccccn1)C(C)C (stereo not given),,-8.27% (inactive)
Nc1nc(=S)[nH][nH]1,,-1.75% (inactive)
COC(=O)C(Cl)C(=O)OC,,-0.516% (inactive)
O=NN1CCNCC1,,-9.24% [at 81.1 µM] (inactive)
CCCCc1c(C)nc(NCC)nc1OS(=O)(=O)N(C)C,,-8.03% (inactive)
COC1=CC(=O)O[C@@H](CCc2ccccc2)C1,,-2.56% [at 81.1 µM] (inactive)
NC(=O)CI,,-1.12% [at 81.1 µM] (inactive)
c1ccoc1,,3.14% (inactive)
C[C@]12CC[C@H]3[C@@H](CCC4=CC(=O)CC[C@@H]43)[C@@H]1CC[C@@H]2OC(=O)CCC1CCCCC1,,-0.534% (inactive)
CC(=O)CCC(C)=O,,-0.803% [at 81.1 µM] (inactive)
Oc1ccc(Cl)c(Cl)c1Cl,,-21% [at 81.1 µM] (inactive)
N#CCc1ccccc1,,6.89% [at 81.1 µM] (inactive)
ClC=C(Cl)Cl,,5.77% [at 81.1 µM] (inactive)
Nc1ccc(N=Nc2ccc(-c3ccc(N=Nc4c(S(=O)(=O)O)cc5cc(S(=O)(=O)O)c(N=Nc6ccccc6)c(O)c5c4N)cc3)cc2)c(N)c1,,-26.3% (inactive)
Cc1ccccc1C(=O)Nc1cccc(OC(C)C)c1,,-19.3% (inactive)

Structure (SMILES),Potency,"activity change, negative = cytotoxicity"
ClCc1ccccc1,,0.809% (inactive)
CCCCCC[N+](=O)[O-],,20% [at 81.1 µM] (inactive)
COc1nn(CSP(=S)(OC)OC)c(=O)s1,,-28% [at 81.1 µM] (inactive)
CN(N=O)c1ccc([N+](=O)[O-])cc1,,-5.98% (inactive)
C=CCCl,,1.85% [at 81.1 µM] (inactive)
CS/C(C)=N/OC(=O)N(C)SN(C)C(=O)O/N=C(\C)SC,,-16% (inactive)
CCOC(=O)COc1cc(-c2nn(C)c(OC(F)F)c2Cl)c(F)cc1Cl,,11.4% (inactive)
CCN(C)N=O,,7.96% (inactive)
CC(O)(CS(=O)(=O)c1ccc(F)cc1)C(=O)Nc1ccc(C#N)c(C(F)(F)F)c1 (stereo not given),,-27.6% (inactive)
CN1C(=O)C(O)N=C(c2ccccc2)c2cc(Cl)ccc21 (stereo not given),,2.49% [at 81.1 µM] (inactive)
CCCN(CCCl)c1c([N+](=O)[O-])cc(C(F)(F)F)cc1[N+](=O)[O-],,0.649% (inactive)
O=S(=O)(Cl)c1ccccc1,,4.5% [at 81.1 µM] (inactive)
CC(C)(OO)c1ccccc1,,1.04% (inactive)
O=[N+]([O-])c1cc(C(F)(F)F)cc([N+](=O)[O-])c1Cl,,-7.83% [at 81.1 µM] (inactive)
CCC(Br)(CC)C(=O)NC(N)=O,,6.19% (inactive)
CC1(C)[C@H](C=C(Cl)Cl)[C@@H]1C(=O)O[C@@H](C#N)c1cccc(Oc2ccccc2)c1,,-7.08% (inactive)
C=CC(=O)OCC(C)O (stereo not given),,-3.86% [at 81.1 µM] (inactive)
COP(=S)(OC)Oc1cc(Cl)c(I)cc1Cl,,-10.2% (inactive)
C=CCN1CC[C@]23c4c5ccc(O)c4O[C@H]2C(=O)CC[C@@]3(O)[C@H]1C5,,6.34% (inactive)
CCOc1nc(F)cc2nc(S(=O)(=O)Nc3c(Cl)cccc3Cl)nn12,,7.74% (inactive)
